Only some compounds are listed: those with a hit (about 6.9% of all), similar ones and a draw of the others.
SKKanGAS inh: SKKanGAS growth inhibition. S. pyogenes SKKanGAS, kanamycin growth, BacTiter-Glo, 6 h. inhibition, % at 7.5 µM. 300,000 tested, 1.3% active. AID 1662;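 active = mean replicate score, as percent of positive control median, at least 50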;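 note: strain carries kanamycin resistance gene driven by streptokinase promoter and grows in 40 µg/ml kanamycin; loss of luminescence reflects streptokinase promoter inhibition or plain growth inhibition; 0% = median of DMSO wells and 100% = positive control at its reference dose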
Beta apoptosis: blocks beta cell apoptosis | INS-1E cytokine-induced death, ATP luminescence, 48 h; percent of positive-control rescue, neutral wells zero | protection from apoptosis, % (no concentration beside the values) | 300,000 tested, 0.8% active;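 active = Every replicate reaches about 75%, or at least half do and their mean reaches it too, limit read from the data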;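 note: 0% = cytokine-treated negative control wells and 100% = positive control rescue; higher means more ATP so stronger rescue from cytokine killing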
CSC inhib: blocks cancer stem cells | AID 2717 | inhibition, % at 7.5 µM | 300,000 tested, 1.1% active | cancer stem cell-like cells viability, luminescence; in the data active = inhibition above about 75%; tested in HMLE shEcad cells
GRIN3A LBD mod: modulators (binders) of human NR3A ligand-binding domain; NR3A LBD differential scanning fluorimetry, Tm shift; 0% = protein alone, 100% = glycine-bound protein; Tm shift relative to glycine control, % at 25 µM; 340,000 tested, 2.5% active;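 active = melting temperature shift of at least 10% of the positive control shift, at one fixed dose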
MPTP block: permeability transition pore inhibition; isolated mouse mitochondria, Ca2+ swelling absorbance, 30 min; inhibition, % at 10 µM; 360,000 tested, 1.4% active; AID 602449;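 active = inhibition of 50% or more, scaled per plate between neutral and stimulator controls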;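 note: 0% = DMSO wells given calcium and 100% = 1 mM EGTA wells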
Mdm2 MdmX PPI: disrupts the human Mdm2-MdmX interaction | O15151+Q00987 | SaOS-2 split-luciferase Mdm2/MdmX complementation, luminescence | inhibition, % at 8 µM | 330,000 tested, 3% active;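 active = inhibition of at least 50% at 8 µM in the primary screen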
Target sequence (O15151 whole entry, looked up): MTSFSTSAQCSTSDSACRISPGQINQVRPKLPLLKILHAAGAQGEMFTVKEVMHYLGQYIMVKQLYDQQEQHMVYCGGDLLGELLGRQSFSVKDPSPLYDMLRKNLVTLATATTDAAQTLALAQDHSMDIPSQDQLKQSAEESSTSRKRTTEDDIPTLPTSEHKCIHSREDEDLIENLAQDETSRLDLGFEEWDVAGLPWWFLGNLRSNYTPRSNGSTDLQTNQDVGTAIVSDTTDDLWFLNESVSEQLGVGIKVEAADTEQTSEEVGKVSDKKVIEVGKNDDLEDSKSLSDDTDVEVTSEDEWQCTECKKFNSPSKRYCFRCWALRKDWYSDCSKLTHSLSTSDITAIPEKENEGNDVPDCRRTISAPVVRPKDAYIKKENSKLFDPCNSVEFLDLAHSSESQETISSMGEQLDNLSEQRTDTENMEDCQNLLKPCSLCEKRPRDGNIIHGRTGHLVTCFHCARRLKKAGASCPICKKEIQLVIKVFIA
Target sequence (Q00987 whole entry, looked up): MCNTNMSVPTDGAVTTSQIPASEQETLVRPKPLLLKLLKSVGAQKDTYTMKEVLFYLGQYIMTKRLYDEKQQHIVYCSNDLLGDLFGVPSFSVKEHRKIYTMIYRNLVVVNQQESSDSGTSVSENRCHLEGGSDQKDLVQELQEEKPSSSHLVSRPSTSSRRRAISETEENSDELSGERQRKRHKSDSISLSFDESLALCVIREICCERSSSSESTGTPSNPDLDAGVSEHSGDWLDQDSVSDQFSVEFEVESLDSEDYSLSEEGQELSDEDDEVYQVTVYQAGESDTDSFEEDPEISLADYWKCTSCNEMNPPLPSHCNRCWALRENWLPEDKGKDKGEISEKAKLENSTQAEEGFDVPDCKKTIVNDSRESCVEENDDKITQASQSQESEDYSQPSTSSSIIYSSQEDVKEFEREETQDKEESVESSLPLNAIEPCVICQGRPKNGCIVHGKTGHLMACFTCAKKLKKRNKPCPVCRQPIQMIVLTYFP
Mdm2-MdmX conf: confirmation of human Mdm2/MdmX interaction inhibitors | inhibition, % at 8 µM | shares compounds with Mdm2 MdmX PPI | Mdm2-MdmX binding, luminescent assay | 10,000 tested, 55% active | AID 489028; in the data active = inhibition above about 40%
Full FLuc ctr: counter-screen for Mdm2/MdmX inhibitors: full-length luciferase. SaOS-2 full-length luciferase counterscreen, luminescence. inhibition, % at 8 µM. AID 504607. 6,200 tested, 77% active. shares compounds with Mdm2 MdmX PPI;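 active = mean inhibition at 8 µM reaching about 37%, which flags the compound as non-specific, limit read from the data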;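 note: p53-null SaOS-2 cells with luciferase driven by a doxycycline-inducible promoter; compound on cells about two nights before reading with doxycycline added after day one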
An asterisk follows results filed as active; ? = inconclusive; . = no result given.

SMILES	SKKanGAS inh	Beta apoptosis	CSC inhib	GRIN3A LBD mod	MPTP block	Mdm2 MdmX PPI	Mdm2-MdmX conf	Full FLuc ctr
Cc1ccc(OCC(=O)Nc2ccc(O)c(-c3nc4ccccc4o3)c2)cc1	18	7	-8	-3	0	92*	47*	108*
CCOC(=O)c1c(-c2ccccc2)oc2cc(CN(C)C)c(O)c(CN(C)C)c12	-2	-15	94*	1	5	54*	62*	48*
COCC1OC(OC(C)C(O)c2cnc3nc(N)[nH]c(=O)c3n2)C(O)C(OC)C1O (centres undefined)	.	.	.	.	-2	.	.	.
Cc1nc2ccccc2nc1N1CCCCC1	.	.	.	2	-1	.	.	.
N#Cc1c(-c2ccccc2)cc(-c2cccs2)nc1SCC(=O)O	-10	3	5	1	2	16	.	.
Cc1cccc(C)c1OCC(=O)N/N=C/c1ccc2c(c1)OCO2	-5	10	60	3	-2	50*	59*	56*
CCOc1cc(CNc2ccc(Br)cc2)cc(Br)c1OCC(=O)NC(C)(C)C	19	19	?	-14	14	56*	24	.
COC(=O)c1cc(C(=O)N2CCN(c3ccccc3OC)CC2)cc([N+](=O)[O-])c1	1	4	-9	-1	-2	52*	56*	60*
O=C(COC(=O)c1ccccc1[N+](=O)[O-])c1ccc2c(c1)OCO2	-2	-9	-12	0	-2	53*	83*	148*
COc1ccc(S(=O)(=O)N2CCN(S(=O)(=O)c3ccc4c(c3)OCCO4)CC2)cc1	-6	0	1	1	-5	58*	15	.
COc1ccc(Nc2nc(N3CCOCC3)nc(N3CCOCC3)n2)cc1Cl	4	.	4	-2	0	61*	22	.
CC(C)N1CCc2c(sc(NC(=O)c3ccc(S(=O)(=O)N4CCc5ccccc54)cc3)c2C(N)=O)C1	7	3	113*	-22	16	100*	30	.
O=C(CNC(=O)C1COc2ccccc2O1)N/N=C/c1ccc(O)cc1O (centres undefined)	9	20	78*	-21	2	51*	38	71*
OC(COC(c1ccccc1)c1ccccc1)CN1CCc2ccccc2C1 (centres undefined)	-4	2	13	0	12	20	.	.
COc1ccccc1-n1c(C)c(C(C)=O)c2cc(O)ccc21	4	-14	-8	4	1	38	.	.
COc1cc2c3nnc(-c4ccc(F)cc4)c-3cn(Cc3cccc(C)c3)c2cc1OC	-1	23	18	-18	2	97*	99*	87*
COc1ccc(OC)c(N(CC(=O)N2CCCC2)S(=O)(=O)c2ccccc2)c1	1	-4	-5	0	-1	-23	.	.
CCOc1ncccc1C(=O)Nc1ccc(C(=O)Nc2ccc(OC)cc2)cc1	.	4	.	-1	2	72*	22	.
CC1(c2ccc(OC(F)F)cc2)NC(=O)N(CC(=O)N2c3ccccc3NC(=O)C2(C)C)C1=O (centres undefined)	.	-2	-12	-4	0	26	.	.
C/C(=N\NC(=O)c1nnn(-c2nonc2N)c1-c1ccc(Cl)c(Cl)c1)c1ccncc1	-7	5	-3	-10	0	25	.	.
NNC(=O)Cn1c(-c2nonc2N)nc2ccccc21	2	-9	10	-1	-1	-9	.	.
CC(C)N=C(N)N=C(N)Nc1ccc(Cl)cc1	.	.	.	1	6	27	.	.
CCCN(CCC)C(=O)c1oc2ccccc2c1NC(=O)Cc1cccc(OC)c1	9	4	13	-1	0	24	.	.
COc1ccc(C(=O)NC(CCSC)C(=O)N2CCCCCC2)cc1 (centres undefined)	1	-3	.	1	2	9	.	.
O=C(Oc1c(CN2CCOCC2)cc(Cl)c2cccnc12)c1ccccc1Br	26	97*	19	0	-4	52*	32	.
SMILES	SKKanGAS inh	Beta apoptosis	CSC inhib	GRIN3A LBD mod	MPTP block	Mdm2 MdmX PPI	Mdm2-MdmX conf	Full FLuc ctr
N#CC(C#N)=Cc1c[nH]c(=O)c(C#N)c1Nc1ccccc1	0	0	6	0	2	-2	.	.
Cc1nc2ccc(S(=O)(=O)Nc3ccccc3C)cc2s1	2	0	40	8	0	0	.	.
COc1ccc(-n2c(=O)c3c4c(sc3n3c(=S)[nH]nc23)COC(C(C)C)C4)cc1 (centres undefined)	27	-2	-19	-3	1	21	.	.
COc1ccc(/C=N\NC(=O)c2ccccc2Cl)cc1COc1c(F)c(F)c(F)c(F)c1F	10	4	72	5	1	56*	22	.
COc1cccc(Sc2nc(-c3ccccc3)ncc2S(C)(=O)=O)c1	-1	.	.	-1	1	62*	36	.
COc1ccc(-c2nn(-c3ccccc3)cc2/C=C/C(=O)OCC(=O)Nc2ccccc2C#N)cc1	-4	31	10	-1	2	88*	9	.
CCCCn1c(NC(=S)Nc2ccccc2)nc2ccccc21	9	51	.	-13	2	58*	39	94*
CC1(C)Cc2c(sc(NC(=O)C3CC(Cl)=CCC3C(=O)O)c2C#N)CO1 (centres undefined)	5	-4	16	0	0	0	.	.
Cc1nc(SCC(=O)Nc2ccc(CN3CCCC3)cc2)c2c(C)c(C)sc2n1	.	16	.	-1	-1	84*	37	64*
COc1cc2c(cc1OC)-c1cc(Nc3ccc4c(c3)OCCO4)nc(=O)n1CC2	10	21	18	-2	1	68*	45*	52*
CSCCC(NC(=O)c1ccc([N+](=O)[O-])cc1Cl)C(=O)OC1CCCCC1=O (centres undefined)	-3	-7	-1	-2	-1	14	.	.
CC(=O)c1c(C)[nH]c(C(=O)Nc2cccc(S(=O)(=O)N3CCCCC3)c2)c1C	.	-1	-1	-14	38	72*	36	.
O=C1COc2ccc(C(=O)CSc3nc4ccccc4c(=O)n3-c3ccc(Cl)c(Cl)c3)cc2N1	1	69	-4	-6	5	98*	24	.
CCn1c(=O)c2sccc2n(Cc2cc(C(=O)OC)ccc2OC)c1=O	-2	0	-14	2	0	51*	8	.
CCc1nnc(NC(=O)CSc2n[nH]c(-c3ccccc3O)n2)s1	-10	-3	11	-3	2	-1	.	.
CC(C)CC(c1nnnn1CC1CCCO1)N1CCN(c2cccc(Cl)c2)CC1 (centres undefined)	-1	-5	65	-20	1	2	.	.
CC/C(=N\NC(=O)c1nnn(-c2nonc2N)c1-c1cccc(OC)c1)c1ccc(C)cc1	18	13	-3	-4	-1	13	.	.

High-throughput results deposited in PubChem BioAssay by several laboratories.
